Measurements from PubChem BioAssay (NCATS).
Records with an inconclusive call do not appear. The source made the active and inactive calls. Unless noted, the call rests on the fitted dose curve; in most records, active means well fitted curve in the direction sought with a large enough effect; inconclusive means small, poorly fitted or top-dose-only effect, or another doubt; inactive means no such curve, though single readings can be large; an effect the other way counts as inactive or inconclusive.

How the values were obtained:
[1] = molecular target: Nucleoprotein (Lymphocytic choriomeningitis virus (strain Armstrong)) (UniProt P09992); assay: qHTS for Inhibitors of the Functional Ribonucleoprotein Complex (vRNP) of Lymphocytic Choriomeningitis Arenaviruses (LCMV): LCMV Primary Screen - GLuc reporter signal (AID 1347086; calls by dose curve; further: nearly all actives have a fitted effect of over 70% in size)
Nucleoprotein (Lymphocytic choriomeningitis virus (strain Armstrong)), sequence (P09992 whole entry, looked up): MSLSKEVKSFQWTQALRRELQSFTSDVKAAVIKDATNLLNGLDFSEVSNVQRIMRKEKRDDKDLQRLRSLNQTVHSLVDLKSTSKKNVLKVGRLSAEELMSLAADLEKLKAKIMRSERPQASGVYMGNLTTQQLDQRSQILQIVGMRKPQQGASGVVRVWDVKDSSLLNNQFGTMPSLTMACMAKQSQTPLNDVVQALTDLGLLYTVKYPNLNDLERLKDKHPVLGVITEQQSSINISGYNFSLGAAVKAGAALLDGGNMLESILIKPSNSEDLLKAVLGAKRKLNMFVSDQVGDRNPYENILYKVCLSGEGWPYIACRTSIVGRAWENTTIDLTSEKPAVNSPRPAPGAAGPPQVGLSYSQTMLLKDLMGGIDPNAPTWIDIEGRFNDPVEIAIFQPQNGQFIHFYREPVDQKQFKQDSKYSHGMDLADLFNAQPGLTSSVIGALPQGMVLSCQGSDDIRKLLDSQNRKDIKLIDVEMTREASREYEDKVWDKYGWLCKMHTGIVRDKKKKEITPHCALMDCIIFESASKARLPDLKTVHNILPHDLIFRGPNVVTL

[2] = qHTS of pediatric cancer cell lines to identify multiple opportunities for drug repurposing: Primary screen for TC32 cells (AID 1347089); further: nearly all actives have a fitted effect of over 60% in size
Outline: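 qHTS, TC32, 48 h drug treatment, CellTiter-Glo luminescence as a proxy for metabolically active cells; primary top concentration 46 µM (MIPE 11-pt, NPC 8-pt); confirmatory 11-pt.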

[3] = qHTS of pediatric cancer cell lines to identify multiple opportunities for drug repurposing: Primary screen for SJ-GBM2 cells (AID 1347091)
Outline: (§1)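 Eight- or eleven-point concentration series, 48 h treatment at 37 degrees C in growth media; readout CellTiter-Glo luminescence. Potency and efficacy were taken from the concentration-response curves.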

[4] = qHTS of pediatric cancer cell lines to identify multiple opportunities for drug repurposing: Primary screen for SK-N-MC cells (AID 1347093)
Outline: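 Metabolically active cells were quantified by ATP-dependent luminescence (CellTiter-Glo, 15 min at room temperature) following 48 h treatment. Cells had been plated at 500-1,000 per well and settled for 5 h beforehand.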

[5] = qHTS of pediatric cancer cell lines to identify multiple opportunities for drug repurposing: Primary screen for BT-37 cells (AID 1347094)
Outline: (§2)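 Quantitative HTS format: each compound titrated (MIPE 11 points from 0.78 nM, NPC 8 points from 0.59 nM) onto cells plated 5 hours earlier. After 48 h at 37 degrees C, CellTiter-Glo luminescence was recorded.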

[6] = qHTS of pediatric cancer cell lines to identify multiple opportunities for drug repurposing: Primary screen for NB-EBc1 cells (AID 1347095)
Outline: as §2

[7] = qHTS of pediatric cancer cell lines to identify multiple opportunities for drug repurposing: Primary screen for A673 cells (AID 1347092); further: nearly all actives have a fitted effect of over 45% in size
Outline: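 Luminescence from CellTiter-Glo, taken after 15 min at room temperature, served as the proxy for metabolically active cells following 48 h treatment. Both potency and efficacy were taken from curves fitted to the titration data.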

[8] = qHTS for Inhibitors of the Functional Ribonucleoprotein Complex (vRNP) of Lymphocytic Choriomeningitis Arenaviruses (LCMV): Viability assay - alamar blue signal for LCMV Primary Screen (AID 1347085; calls by dose curve; tested in HEK293 reporter line; further: nearly all actives have a fitted effect of over 80% in size)
[9] = qHTS of pediatric cancer cell lines to identify multiple opportunities for drug repurposing: Primary screen for DAOY cells (AID 1347090); further: nearly all actives have a fitted effect of over 55% in size
Outline: as §1
Potency means the concentration at half of the fitted maximal effect.

SMILES | Potency [1] | Potency [2] | Potency [3] | Potency [4] | Potency [5] | Potency [6] | Potency [7] | Potency [8] | Potency [9]
COC(=O)[C@@H](N)CCCN=C(N)N[N+](=O)[O-] | inactive | inactive | inactive | 6.62 µM (active) | inactive | inactive | – | – | –
CC(C)OC(=O)C1=CN(C(=O)c2ccc(F)c(F)c2)CC(C)(C)c2c1[nH]c1ccccc21 | inactive | – | – | – | – | – | – | – | –
COc1c(Cl)cc2c([nH]c3cnccc32)c1NC(=O)c1cccnc1C | inactive | – | – | – | – | – | – | – | –
COc1ccc(N(C(=O)Oc2c(C)cccc2C)c2ccnc(Nc3ccc(N4CCN(C)CC4)cc3)n2)c(OC)c1 | inactive | inactive | 8.33 µM (active) | 1.32 µM (active) | 15.3 µM (active) | 8.33 µM (active) | 0.935 µM (active) | – | –
CC(N[C@H]1C[C@H]1c1ccccc1)c1ccc2c(c1)OCCO2 (stereo partly drawn) | inactive | inactive | inactive | – | inactive | inactive | inactive | inactive | inactive
CC(O)=C(C#N)C(=O)Nc1ccc(C(F)(F)F)cc1 | 19.3 µM (active) | – | – | – | – | – | – | – | –
Cc1c(C(=O)c2cccc3ccccc23)c2cccc3c2n1[C@H](CN1CCOCC1)CO3 | – | inactive | 14.8 µM (active) | 10.5 µM (active) | – | 20.9 µM (active) | 23.5 µM (active) | – | 23.5 µM (active)
S=C(SSC(=S)N1CCCCC1)N1CCCCC1 | – | 0.938 µM (active) | – | 0.0376 µM (active) | 0.309 µM (active) | – | 0.0266 µM (active) | – | 0.0266 µM (active)
COC[C@H]1OC(=O)c2coc3c2[C@@]1(C)C1=C(C3=O)[C@@H]2CC[C@H](O)[C@@]2(C)C[C@@H]1OC(C)=O | – | inactive | 0.469 µM (active) | 0.296 µM (active) | – | 0.526 µM (active) | 9.35 µM (active) | – | 14.8 µM (active)
O=C(Nc1ccncc1)C(=O)c1cn(Cc2ccc(Cl)cc2)c2ccccc12 | – | – | 0.0418 µM (active) | 0.0662 µM (active) | 0.217 µM (active) | 0.0264 µM (active) | 0.0743 µM (active) | 0.0544 µM (active) | 0.0935 µM (active)
CCCCCCCCCCCCCCCC[N+](C)(C)C | – | – | – | 5.31 µM (active) | 15.5 µM (active) | – | 4.22 µM (active) | – | 13.3 µM (active)
C[C@]12CC[C@H]3[C@@H](CCC4=CC(=O)CC[C@@]43C)[C@H]1CC[C@H]2OC(=O)CCC1CCCC1 | – | inactive | inactive | – | inactive | inactive | – | 6.11 µM (active) | inactive
